High-throughput results from PubChem.
Shown are actives, neighbours in structure and some others; about 14% of the full set was active somewhere.
CHX counter = affects cycloheximide protein synthesis inhibition readout, counter-screen. cell reporter, cycloheximide protein synthesis inhibition counterscreen. max response, %. hit rate 12% among 300,000. AID 2314; in the data active means max response mostly above about 13%, no sharp cut-off; inactive means mostly below about 14%; further: read at 38.3 µM for the half of the compounds with a filed dose; 0% is about no effect
NS1 function inh = influenza NS1 inhibition; Potency, µM (doses to about 46.1 µM), inactives show at the top dose activity, positive = more growth; hit rate 0.4% among 270,000; calls by dose curve; further: potency means the concentration at half of the fitted maximal effect; actives are rising curves; nearly all actives have a fitted effect of over 50% in size
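A cell-based growth assay was used: compounds that relieve NS1-induced slow growth of budding yeast raise OD600. Assay medium was yeast nitrogen base with ammonium sulphate and -URA supplement, pH 6.0, with 2% galactose.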
Shiga inhibitor = inhibitors of Shiga toxin in Vero cells. hit rate 9.2% among 290,000. inhibition, % at 38.7 µM. AID 2315. Vero cells, Shiga toxin protein synthesis inhibition reporter; in the data active means inhibition mostly above about 28%, no sharp cut-off; inactive means mostly below about 43%; further: 0% is about no effect
LmPK inh = blocks Leishmania mexicana pyruvate kinase activity; hit rate 0.37% among 290,000; Potency, µM (top dose mostly 57.5 µM), inactives show at the top dose activity change, negative = inhibition, usual class: inhibitors; Q27686; purified LmPK, Kinase-Glo ATP luminescence, 1 h; AID 1721; further: potency means the concentration at half of the fitted maximal effect; on the % scale 0 is the no-effect control and ±100 the full control effect
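0.1 nM LmPK, 0.5 mM PEP, 0.1 mM ADP; 50 mM imidazole pH 7.2, 7 mM MgCl2, 50 mM KCl; 1 h RT. Kinase-Glo luminescence readout, normalized to no-enzyme (full inhibition) and uninhibited wells.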
Giardia FBPA inh = blocks Giardia fructose-bisphosphate aldolase activity. A8B2U2. purified Giardia FBPA. hit rate 0.71% among 290,000. Potency, µM (top dose mostly 59.6 µM), for inactives: at the top dose activity, negative = inhibition, most hits filed as inhibitors; further: potency means the concentration at half of the fitted maximal effect; on the % scale 0 is the no-effect control and ±100 the full control effect; nearly all actives have a fitted effect of over 55% in size
Target sequence (A8B2U2 whole entry, looked up): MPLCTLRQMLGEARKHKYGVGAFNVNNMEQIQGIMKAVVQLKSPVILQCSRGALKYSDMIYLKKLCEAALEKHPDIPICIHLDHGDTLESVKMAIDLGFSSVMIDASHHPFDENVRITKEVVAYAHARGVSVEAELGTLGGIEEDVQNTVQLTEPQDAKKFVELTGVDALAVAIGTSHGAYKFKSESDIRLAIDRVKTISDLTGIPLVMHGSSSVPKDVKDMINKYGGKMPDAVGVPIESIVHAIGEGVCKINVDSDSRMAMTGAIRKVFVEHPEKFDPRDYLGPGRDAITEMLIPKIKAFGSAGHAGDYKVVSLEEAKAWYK
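Giardia FBPA (40 nM reagent) was preincubated 10 min at RT with compound (up to 57.5 uM final), then substrate plus GAPDH/TPI/NAD/arsenate coupling system with diaphorase/resazurin was added; resorufin fluorescence (525/598 nm) was read after 20 min.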
* = called active by the depositor; i = inactive; ? = inconclusive; . = no result given; + = active, no number; [ ] = remark or other dose. Unless noted, the call rests on the fitted dose curve; in most records, active means well fitted curve in the direction sought with a large enough effect; inconclusive means small, poorly fitted or top-dose-only effect, or another doubt; inactive means no such curve, though single readings can be large; an effect the other way counts as inactive or inconclusive.

SMILES | CHX counter | NS1 function inh | Shiga inhibitor | LmPK inh | Giardia FBPA inh
Cc1cc(Cl)ccc1OCC(=O)N/N=C/c1ccncc1 | 5 | -39% | 23 | 1% | -2%
CCOC(=O)c1nn(-c2ccc(C)c(C)c2)cc1O | 42* | -37% | 94* | 5% | -4%
Cc1cccc(S(=O)(=O)c2cn(Cc3ccccc3)c3cc(N4CCC(C)CC4)c(F)cc3c2=O)c1 | -1 | . | -6 | . | .
Cc1sc(NC(=O)c2ccc(F)cc2)c(CN2CCCCCC2)c1C | 43* | -11% | 175* | -7% | -5%
CCCc1cc(C(=O)Nc2cccc(Cl)c2)no1 | 23* | -65% | 82* | 22µM* | 2%
COC(=O)c1ccc(OC(=O)c2cccnc2)cc1 | -3 | 7% | -1 | -1% | 4%
COc1ccc(C(=O)CSc2cc(C)nc(SCC(=O)c3ccc(C)cc3)n2)cc1 | 2 | -5% | 7 | 10% | -5%
COc1ccc2c(=O)c(OC)c(-c3ccccc3)oc2c1 | . | . | . | . | 12%
c1ccc2cc(-c3csnn3)ccc2c1 | 32* | -8% | 108* | 4% | 4%
O=C(NCc1cccnc1)c1nc(-c2ccccc2)n(-c2ccccc2)n1 | 4 | 19% | -5 | -5% | .
O[C@H](CN1CCN(c2cccc(Cl)c2)CC1)C(c1ccccc1)c1ccccc1 | . | . | . | . | 3%
Cc1cc(C(=O)COc2ccc(Cl)cc2Br)c(C)n1C | 22* | -10% | 41 | -4% | -1%
CC(C)(C)c1csc(NC(=O)c2ccncc2)n1 | 14 | . | 19 | 0% | 0%
CS(=O)(=O)N1CCC[C@@]2(CCN(c3ccccn3)C2)C1 | . | . | . | . | -9%
COc1ccccc1NC(=O)Cn1nnc(-c2ccccc2NC(=O)c2cnccn2)n1 | -1 | . | -6 | 5% | 3%
CCSc1nnc(NC(=O)COc2ccc3ccccc3c2)s1 | 2 | -6% | 17 | 0% | 12%
COc1ccc(/C=C(\NC(=O)c2ccc(C)cc2)C(=O)Nc2ccc(C(=O)O)cc2)cc1 | 31* | -10% | 26 | 0% | 6%
Nc1cccc(C(=O)OCC(=O)c2ccccc2)c1 | 44* | 12% | + | ? | 1%
COc1ccc(/C=N/Nc2nc3ccccc3o2)cc1O | 36* | -2% | 76 | ? | -10%
CC1(C)CCC(=O)N2CC[C@H]3C[C@H](OC(=O)Nc4ccc5c(c4)OCO5)C[C@@H]1[C@H]32 | 20* | -5% | 23* | -8% | 6%
Cc1cc(OCC(=O)Nc2ccncc2)cc(C)c1Cl | -1 | -74% | -16 | 2% | -1%
O=C(Nc1ccccc1)Nc1cccn(Cc2c(F)cccc2Cl)c1=O | 60* | -2% | 95* | -8% | ?
COc1ccc(/C=N/Nc2nc(N)cc(Cl)n2)cc1OC | 21* | 4% | 46 | -1% | -2%
CCOc1ccccc1CNc1nc2ccccc2n1C | 7 | 1% | 10 | -5% | -5%
CCC(=O)Nc1ccc(C(=O)OCc2ccccc2Cl)cc1 | 33* | -201% | 18 | 1% | 16%
SMILES | CHX counter | NS1 function inh | Shiga inhibitor | LmPK inh | Giardia FBPA inh
NC(=O)CSc1nnc(NC(=O)C23CC4CC(CC(C4)C2)C3)s1 | 36* | 11% | 23 | -5% | -10%
COCCN1CCN(C(=O)C2CCC(=O)N(Cc3ccccc3OC)C2)CC1 (centres undefined) | -6 | 9% | 26 | -11% | .
C/C(=N/NC(=O)c1ccc(Br)o1)C(C)C | 30* | 7% | 79* | -1% | -3%
COc1cc(/C=C(/C)[N+](=O)[O-])ccc1OCc1ccccc1Cl | -7 | -35% | 28 | 1% | -6%
O=C(Nc1ccc(Nc2ccccc2)cc1)c1ccc(Br)o1 | 27* | -121% | 61* | -3% | -6%
CCCCn1c(=NC(=O)c2ccco2)c(C(=O)OCC)cc2c(=O)n3cccc(C)c3nc21 | -2 | -1% | 7 | -6% | 1%
CCCN(C(=O)COC(=O)C12CCC(=O)N1c1ccccc1S2)c1c(N)n(Cc2ccccc2)c(=O)[nH]c1=O (centres undefined) | 8 | -13% | 2 | -2% | .
C/C=C(\C)C(=O)OC(C)(C)[C@H]1Cc2cc3ccc(=O)oc3cc2O1 | -3 | -7% | 1 | 1% | 1%
COc1ccc2nc3oc(C(=O)N4CCCCC4)cc3cc2c1 | 30* | -45% | 76* | ? | -7%
COc1ccc(C(=O)NC(=S)N2CCC(C)CC2)cc1 | 26* | -11% | 41 | 0% | 2%
CCCN(CCC)c1ccc(/C=C/c2ccc3cc(OCC)ccc3n2)cc1 | 34* | 8% | 71* | 6% | -20%
CC1CSc2ccccc2NC1=S (centres undefined) | -1 | 0% | -1 | -2% | -28%
O=C(Nc1nc2c(s1)CCc1ccccc1-2)c1ccco1 | 50* | -98% | 81* | 4% | ?
Cc1cc(C)nc(CCNC(=O)c2cc(COc3ccc(F)cc3Cl)on2)n1 | 5 | -7% | 21 | 5% | 1%
Cc1cc(C)n(C(=O)COc2ccccc2[N+](=O)[O-])n1 | 11 | -1% | 15 | 1% | 11%
CC12C=C(/C=C/c3ccc(Br)cc3)C(C)(C1)C(c1ccc(Br)cc1)CC2=O (centres undefined) | . | . | . | . | -3%[12.9 µM]
CCC(=O)c1ccc(N2CCN(S(=O)(=O)c3ccccc3)CC2)c(F)c1 | 44* | -2% | -16 | 0% | 0%
COCCC(=O)N1CCC(Oc2ccc(C(=O)NCCC3=CCCCC3)cc2)CC1 | 19* | -7% | 29 | 2% | .
COc1ccccc1-c1noc(-c2ccccc2C(=O)Nc2cccnc2)n1 | 9 | -4% | 22 | -4% | -9%
Nc1ccc(C23CC4CC(CC(C4)C2)C3)cc1 | 8 | . | -1 | -12% | -4%
Cc1nc2cnc(N3CCNCC3)nc2n(-c2ccccc2)c1=O | . | . | . | . | -1%
COc1ccccc1-c1oc2ccccc2c(=O)c1O | . | . | . | . | -5%
C=CCC1(CC=C)CCCN1C(=O)c1cc(COc2ccc(C)nc2)on1 | 21* | -21% | 78* | 3% | -9%
CCOc1ccc(N(C)Cc2cc(=O)oc3ccc(OCC)cc23)cc1 | 4 | 2% | -12 | -1% | -2%
Cc1cccc(NC(=O)Nc2ccc3c(c2)CCC3)c1 | 56* | 2% | 97* | -6% | 5%
C=C1c2ccccc2O[C@H](C(=O)OCC)[C@@H]1CCC(C)C (tested in a mixture with another compound) | 9 | . | i | . | -4%[89.2 µM]
COc1ccc(C(=O)N/N=C(\C)Cn2cnc([N+](=O)[O-])n2)cc1 | 12 | -5% | 26 | -4% | -9%
CNC(=O)c1ccc(NC(=O)/C=C/c2cccc(F)c2)cc1 | 27* | . | 64 | 9% | 0%
CS(=O)(=O)c1ccc(C(=O)OC2CCOC2=O)cc1[N+](=O)[O-] (centres undefined) | -1 | 0% | 2 | 0% | .
CC(C)c1ccc(/C=C(\c2nc3ccccc3[nH]2)S(=O)(=O)c2ccccc2)cc1 | 18* | -5% | 23 | 5% | 6%
